Screening data (PubChem BioAssay)
Pf apPOL block: Pf-apPOL DNA polymerase inhibition | Recombinant Pf-apPOL, molecular beacon fluorescence, 1.5 h | inhibition, % at 10 µM | 210,000 compounds, 0.25% hits | AID 1794808
mHTT-CaM PPI inh: inhibitors of human mutant huntingtin-calmodulin interaction; P42858; 190,000 compounds, 3.6% hits; AID 1671202; AlphaScreen His-mHTT/GST-CaM binding, luminescence; inhibition, % at 15 µM
Hits are given with their value; 0 = inactive; - = not tested or not shown. Shown is part of a subset that was picked to be rich in hits. No stated cut-off is given here; in the data, active means inhibition above about 50%; inactive means the rest.

SMILES	Pf apPOL block	mHTT-CaM PPI inh
Cc1cc(C)c(S(=O)(=O)N2CCC3(CC2)NCCN=C3NC2CCCC2)cc1C	0	0
CC(=O)C1=C(C)NC(SCC(=O)c2cccc(Cl)c2)=C(C#N)C1c1sccc1C (stereo not drawn)	100	0
Cc1ccc(-c2csc(Nc3ccc(Cl)cc3)n2)cc1	0	0
COC(=O)c1ccccc1NC(=O)C=NO	0	-
Cc1cc(NC(=O)CSc2nc3[nH]ncc3c(=O)n2-c2ccc(Br)cc2)n[nH]1	0	0
O=C(Cn1[nH]c2c(cnc3ccc(Cl)cc32)c1=O)Nc1cccc(F)c1	0	90
COc1ccc(C(=O)N=C2C=C(C)C(=O)C(C)=C2)cc1	0	0
COc1cccc(NC2=CC(=O)CC(c3ccccc3)C2)c1 (stereo not drawn)	0	0
O=C(CN1CCCC1)N1N=C(c2cccc(F)c2)CC1c1ccc2c(c1)OCO2 (stereo not drawn)	0	97.6
Cc1c(NC(=O)c2cncc(Br)c2)cccc1-c1nc2cc(Cl)ccc2o1	0	0
Cc1cccc(C(=O)Sc2n[nH]c(=O)[nH]c2=O)c1	0	70
CSc1nnc2c(n1)OC(c1ccccc1O)Nc1ccccc1-2 (stereo not drawn)	0	0
Fc1ccc(C2Nc3c(Cl)cccc3C3C=CCC32)cc1 (stereo not drawn)	0	0
O=C(c1cc2cn(C3CC3)cc2s1)N1CCN(C2CCCCC2)CC1	0	55
CN1CCN(C(=O)c2cnc(-c3ccccc3)nc2N(C)Cc2ccccc2)CC1	0	67.7
Cn1nc(-c2nc(-c3cccc(F)c3)no2)c2c1CCN(C(=O)c1cccc(F)c1)C2	0	0
Cc1ccc(C)n1-c1ccc(Br)cc1	0	-
COc1ccc(Br)cc1/C=C/c1ccc2cccc(O)c2n1	0	0
O=C(COc1ccccc1Cl)Nc1cccc(I)c1	0	0
CCc1cc(C(=O)Cc2ccccc2)c(O)cc1O	0	0
COc1cccc(C2CC(=O)Nc3n[nH]c(-c4ccc(Cl)cc4)c32)c1 (stereo not drawn)	0	0
CCC(=O)Nc1cccc(-c2noc(C3CCCN(C(=O)c4ccc(C)c(F)c4)C3)n2)c1 (stereo not drawn)	0	0
O=C(Nc1ccc(C(F)(F)F)cc1)O[C@@H]1C[C@H]2C[C@@H]1[C@H]1CCCCN1C2	0	73
Cc1nnc(NC(=O)CN2C(=O)c3ccccc3S2(=O)=O)s1	0	0
Fc1ccc(CN2CCc3nc(N4CCN(c5ncccn5)CC4)ncc3C2)cc1	0	100
SMILES	Pf apPOL block	mHTT-CaM PPI inh
CC(C)(C)CC(C)(C)c1ccc(OCC(O)CN2CCCC2)cc1 (stereo not drawn)	0	100.1
COc1ccc(C2CC(=O)C3=C(C2)Nc2ccccc2NC3c2ccc(C)c([N+](=O)[O-])c2)cc1 (stereo not drawn)	0	0
COc1cc(C(Nc2cc(C)ccn2)c2ccc3cccnc3c2O)ccc1O (stereo not drawn)	0	100
COc1ccc(C(=O)N2CCc3c(nc4cc(-c5ccccc5Cl)[nH]n4c3=O)C2)cn1	0	53
O=c1ccc(-c2ccccc2)nn1CCc1nc(-c2ccc(F)cc2)no1	0	0
N#Cc1c(C(F)(F)F)cc(-c2cccs2)[nH]c1=O	0	0
Cc1cc2nc(-c3cc4cc(Cl)cc(Cl)c4oc3=O)[nH]c2cc1C	0	-
Cc1ccc(C)n1-c1ccc(Cc2ccncc2)cc1	0	65
COc1ccc2nc(-c3ccco3)c(-c3ccco3)nc2c1	0	99
COc1ccc(NC(=O)Nc2cccc(C)n2)cc1	0	0
COc1cccc(C2CC(c3ccc(C)c(C)c3)=NC3(CCN(C(C)=O)CC3)N2)c1O (stereo not drawn)	0	0
Cc1nc2oc(C(=O)c3ccccc3)c(N)c2c2c1COC(C)(C)C2	0	0
O=C(C=Cc1ccc2c(c1)OCCCO2)c1cc([N+](=O)[O-])ccc1O	0	0
CCN(CC)Cc1c(O)ccc2c1OC(=Cc1c[nH]c3ccccc13)C2=O	0	72
O=CNC1CCCc2c1[nH]c1ccc(Cl)cc21 (stereo not drawn)	0	0
Cc1ccc(C)c(CN2C(=O)NC3(CCN(C(=O)c4cccc(C#N)c4)CC3)C2=O)c1	0	0
Cc1ccc(N2CC(C(=O)Nc3c4c(nn3C(C)(C)C)CS(=O)(=O)C4)CC2=O)cc1C (stereo not drawn)	0	0
O=[N+]([O-])c1ccc(C(=C(Cl)Cl)c2ccc([N+](=O)[O-])cc2)cc1	0	0
O=C(Cc1ccc(Cl)cc1)Nc1ncc([N+](=O)[O-])s1	0	98
COc1ccc(CNCc2cccc([N+](=O)[O-])c2)cc1	0	0
Cc1cc2cc(CNC(=O)c3ccccc3[N+](=O)[O-])ccc2n1C	0	0
Cc1cc2cc(CNC(=O)Cc3ccc(F)cc3)ccc2n1C	0	56.0
CC(=O)N(C1=C(N2CCCCC2)C(=O)c2ccccc2C1=O)c1cccc(Cl)c1	0	76
O=C(O)c1ccc(N2C(=O)CC(N3CCN(c4cccc(Cl)c4)CC3)C2=O)cc1 (stereo not drawn)	0	0
CC(=O)NC(/C=C/c1ccccc1)c1cc([N+](=O)[O-])c2cccnc2c1O (stereo not drawn)	0	100
SMILES	Pf apPOL block	mHTT-CaM PPI inh
COc1ccc(C=CC(=O)c2cc(F)ccc2O)c(OC)c1	0	0
CCc1ccc(-c2csc(NC(=O)c3cccnc3)n2)cc1	0	0
Cn1nnnc1SC(c1ccccc1)c1ccccc1	-	0
COc1cc(C(O)C[N+](=O)[O-])ccc1OCc1ccccc1 (stereo not drawn)	0	0
O=C(Nc1ccccc1)C1CCN(c2nccn3nc(-c4ccccc4)cc23)CC1	0	0
COC(=O)c1ccc(NC(=O)N2CCCC2c2ccccc2C)cc1 (stereo not drawn)	0	0
O=C(Cc1ccc(F)cc1)N1CCc2[nH]cnc2C1c1ccncc1 (stereo not drawn)	0	0
O=C(Cc1ccc(Br)cc1)Nc1ncc([N+](=O)[O-])s1	0	0
CC(C)(C)n1nc2c(c1NC(=O)c1ccco1)CSC2	0	71
CCOC(=O)CCCNC(=O)O[C@@H]1C[C@H]2C[C@@H]1[C@H]1CCCCN1C2	0	85
O=C(CSc1nc2sc3c(c2c(=O)n1-c1ccccc1)CCCC3)NCC1CCCO1 (stereo not drawn)	0	0
Cc1ccc(NC2=CC(=NS(=O)(=O)c3cccs3)c3ccccc3C2=O)c(C)c1	0	90
CN(C)c1ccc(C(CNC(=O)c2cccc([N+](=O)[O-])c2)N2CCOCC2)cc1 (stereo not drawn)	0	0
CCOCCCn1c(SCC(=O)Nc2ccccc2C(F)(F)F)nc2ccccc2c1=O	0	0
CC(=O)N1CCc2sc(C(=O)N3CCN(c4cccc(Cl)c4)CC3)cc2C1	0	78.2
Nc1cc(=O)[nH]c(SCCOc2ccc(Cl)cc2)n1	0	100
CCOCCCNC(=O)c1cnn2c(C)c(Cc3ccccc3F)c(C)nc12	0	0
CC(C)C(NC(=O)C1CCN(c2ccc(N3CCCCC3)nn2)CC1)c1cccs1 (stereo not drawn)	0	0
O=C(CN1CCOCC1)N1CCCC2(C1)Nc1ccccc1NC2=NCc1ccccc1 (stereo not drawn)	0	91.5
